# Laboratory results taken from article PMC5540273 (PLoS ONE, 2017).
# Several values for one entry are separate records, joined by “and”; a condition that tells them apart may be missing. Identical values can stand only once. Like-named read-outs stand apart in the source and are kept apart here.
# Columns and labels:
# CSF1R-autoinhibited = conditions: concentration: 1 μM, replicates: in singlicate, n = 1
# CSF1R = conditions: concentration: 1 μM, replicates: in singlicate, n = 1
# CSK = conditions: concentration: 1 μM, replicates: in singlicate; n = 1
# CSNK1A1L = conditions: concentration: 1 μM, replicates: in singlicate, n = 1
# CSNK1A1 = conditions: concentration: 1 μM, replicates: in singlicate; n = 1
# CSNK1D = conditions: concentration: 1 μM, replicates: in singlicate, n = 1
# CSNK1E = conditions: concentration: 1 μM, replicates: in singlicate, n = 1
# CSNK1G1 = conditions: concentration: 1 μM, replicates: in singlicate, n = 1
# CSNK1G2 = conditions: concentration: 1 μM, replicates: in singlicate; n = 1
# CSNK1G3 = conditions: concentration: 1 μM, replicates: in singlicate, n = 1
# CSNK2A1 = conditions: concentration: 1 μM, replicates: in singlicate, n = 1
# CSNK2A2 = conditions: concentration: 1 μM, replicates: in singlicate, n = 1
# CTK = test system: T1, CTK; conditions: concentration: 1 μM, replicates: in singlicate, n = 1
# T1 construct: gene MATK
# DAPK1 = conditions: concentration: 1 μM, replicates: in singlicate, n = 1
# DAPK2 = conditions: concentration: 1 μM, replicates: in singlicate, n = 1
# DAPK3 = conditions: concentration: 1 μM, replicates: in singlicate; n = 1
# DCAMKL1 = test system: T2, DCAMKL1; conditions: concentration: 1 μM, replicates: in singlicate, n = 1
# T2 construct: gene DCLK1
# DCAMKL2 = test system: T3, DCAMKL2; conditions: concentration: 1 μM, replicates: in singlicate; n = 1
# T3 construct: gene DCLK2
# DCAMKL3 = test system: T4, DCAMKL3; conditions: concentration: 1 μM, replicates: in singlicate, n = 1
# T4 construct: gene DCLK3
# DDR1 = conditions: concentration: 1 μM, replicates: in singlicate, n = 1
# 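Note: KINOMEscan kinase panel screen.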
smiles,measurement,setting,value
COc1ccc(Nc2nccc(N3CCC(NC(=O)c4cccc(NC(C)=O)c4)C3)n2)cc1 (centres unmarked) [GSK1379732],%Inh,CSF1R-autoinhibited,49%
same,%Inh,CSF1R,1%
same,%Inh,CSK,0%
same,%Inh,CSNK1A1L,7%
same,%Inh,CSNK1A1,0%
same,%Inh,CSNK1D,13%
same,%Inh,CSNK1E,16%
same,%Inh,CSNK1G1,9%
same,%Inh,CSNK1G2,0%
same,%Inh,CSNK1G3,24%
same,%Inh,CSNK2A1,0%
same,%Inh,CSNK2A2,1%
same,%Inh,CTK,0%
same,%Inh,DAPK1,0%
same,%Inh,DAPK2,13%
same,%Inh,DAPK3,18%
same,%Inh,DCAMKL1,0%
same,%Inh,DCAMKL2,0%
same,%Inh,DCAMKL3,7%
same,%Inh,DDR1,0%
CCn1c(-c2ccncc2)nc2cnccc21 [SB-735216],%Inh,CSF1R-autoinhibited,47%
same,%Inh,CSF1R,2%
same,%Inh,CSK,0%
same,%Inh,CSNK1A1L,10%
same,%Inh,CSNK1A1,22%
same,%Inh,CSNK1D,8%
same,%Inh,CSNK1E,0%
same,%Inh,CSNK1G1,6%
same,%Inh,CSNK1G2,0%
same,%Inh,CSNK1G3,4%
same,%Inh,CSNK2A1,18%
same,%Inh,CSNK2A2,0%
same,%Inh,CTK,11%
same,%Inh,DAPK1,1%
same,%Inh,DAPK2,0%
same,%Inh,DAPK3,0%
same,%Inh,DCAMKL1,8%
same,%Inh,DCAMKL2,0%
same,%Inh,DCAMKL3,0%
same,%Inh,DDR1,0%
Cn1ccc2ncnc(Oc3ccc(NC(=O)Nc4cccnc4)c(Cl)c3)c21,%Inh,CSF1R-autoinhibited,0%
same,%Inh,CSF1R,82%
same,%Inh,CSK,0%
same,%Inh,CSNK1A1L,10%
same,%Inh,CSNK1A1,8%
same,%Inh,CSNK1D,0%
same,%Inh,CSNK1E,0%
same,%Inh,CSNK1G1,0%
same,%Inh,CSNK1G2,5%
same,%Inh,CSNK1G3,0%
same,%Inh,CSNK2A1,0%
same,%Inh,CSNK2A2,19%
same,%Inh,CTK,21%
same,%Inh,DAPK1,7%
same,%Inh,DAPK2,0%
same,%Inh,DAPK3,0%
same,%Inh,DCAMKL1,11%
same,%Inh,DCAMKL2,0%
same,%Inh,DCAMKL3,0%
same,%Inh,DDR1,99.3%
COc1ccc(NC(=O)c2ccc(-c3cc(-c4nnc(C)o4)ccc3C)cc2)cc1 [GW595885],%Inh,CSF1R-autoinhibited,7%
same,%Inh,CSF1R,14%
same,%Inh,CSK,0%
same,%Inh,CSNK1A1L,5%
same,%Inh,CSNK1A1,0%
same,%Inh,CSNK1D,0%
same,%Inh,CSNK1E,0%
same,%Inh,CSNK1G1,0%
same,%Inh,CSNK1G2,0%
same,%Inh,CSNK1G3,14%
same,%Inh,CSNK2A1,0%
same,%Inh,CSNK2A2,11%
same,%Inh,CTK,0%
same,%Inh,DAPK1,0%
same,%Inh,DAPK2,0%
same,%Inh,DAPK3,13%
same,%Inh,DCAMKL1,8%
same,%Inh,DCAMKL2,0%
same,%Inh,DCAMKL3,2%
same,%Inh,DDR1,13%
COc1ccc(Nc2nccc(N3CCC(NC(=O)Nc4ccc5c(c4)OCO5)C3)n2)cc1 (centres unmarked) [GSK1379745],%Inh,CSF1R-autoinhibited,16%
same,%Inh,CSF1R,0%
same,%Inh,CSK,0%
same,%Inh,CSNK1A1L,24%
same,%Inh,CSNK1A1,0%
same,%Inh,CSNK1D,83%
same,%Inh,CSNK1E,22%
same,%Inh,CSNK1G1,1%
same,%Inh,CSNK1G2,2%
same,%Inh,CSNK1G3,16%
same,%Inh,CSNK2A1,5%
same,%Inh,CSNK2A2,0%
same,%Inh,CTK,0%
same,%Inh,DAPK1,26%
same,%Inh,DAPK2,14%
same,%Inh,DAPK3,17%
same,%Inh,DCAMKL1,0%
same,%Inh,DCAMKL2,14%
same,%Inh,DCAMKL3,0%
same,%Inh,DDR1,15%
COc1ccc(-c2nc3n(c2-c2ccncc2)CCC3)cc1 [SKF-104493],%Inh,CSF1R-autoinhibited; 1 µM,6% and 9%
same,%Inh,CSF1R; 1 µM,23% and 2%
same,%Inh,CSK,0%
same,%Inh,CSNK1A1L; 1 µM,12% and 0%
same,%Inh,CSNK1A1,0%
same,%Inh,CSNK1D; 1 µM,40% and 18%
same,%Inh,CSNK1E; 1 µM,22% and 7%
same,%Inh,CSNK1G1; 1 µM,0% and 13%
same,%Inh,CSNK1G2,0%
same,%Inh,CSNK1G3; 1 µM,6% and 14%
same,%Inh,CSNK2A1; 1 µM,0% and 2%
same,%Inh,CSNK2A2; 1 µM,13% and 15%
same,%Inh,CTK; 1 µM,25% and 0%
same,%Inh,DAPK1; 1 µM,82% and 21%
same,%Inh,DAPK2; 1 µM,0% and 6%
same,%Inh,DAPK3,0%
same,%Inh,DCAMKL1; 1 µM,21% and 0%
same,%Inh,DCAMKL2,0%
same,%Inh,DCAMKL3; 1 µM,0% and 18%
same,%Inh,DDR1; 1 µM,33% and 67%
COc1ccc(-c2oc3ncnc(N)c3c2-c2ccc(OC)cc2)cc1 [SB-589132],%Inh,CSF1R-autoinhibited,70%
same,%Inh,CSF1R,61%
same,%Inh,CSK,0%
same,%Inh,CSNK1A1L,12%
same,%Inh,CSNK1A1,0%
same,%Inh,CSNK1D,11%
same,%Inh,CSNK1E,43%
same,%Inh,CSNK1G1,0%
same,%Inh,CSNK1G2,0%
same,%Inh,CSNK1G3,12%
same,%Inh,CSNK2A1,30%
same,%Inh,CSNK2A2,40%
same,%Inh,CTK,0%
same,%Inh,DAPK1,0%
same,%Inh,DAPK2,0%
same,%Inh,DAPK3,37%
same,%Inh,DCAMKL1,14%
same,%Inh,DCAMKL2,7%
same,%Inh,DCAMKL3,36%
same,%Inh,DDR1,94.6%
COc1ccc(NC(=O)Nc2ccc(C)c(-c3ccc(C(=O)Nc4ccncc4)cc3)c2)cc1 [GSK1398475],%Inh,CSF1R-autoinhibited,0%
same,%Inh,CSF1R,93.7%
same,%Inh,CSK,0%
same,%Inh,CSNK1A1L,3%
same,%Inh,CSNK1A1,0%
same,%Inh,CSNK1D,15%
same,%Inh,CSNK1E,36%
same,%Inh,CSNK1G1,6%
same,%Inh,CSNK1G2,6%
same,%Inh,CSNK1G3,44%
same,%Inh,CSNK2A1,0%
same,%Inh,CSNK2A2,0%
same,%Inh,CTK,0%
same,%Inh,DAPK1,5%
same,%Inh,DAPK2,0%
same,%Inh,DAPK3,3%
same,%Inh,DCAMKL1,10%
same,%Inh,DCAMKL2,0%
same,%Inh,DCAMKL3,9%
same,%Inh,DDR1,88%
CS(=O)(=O)CCNCc1nc(-c2ccc3ncnc(Nc4ccc(OCc5cccc(F)c5)c(Cl)c4)c3c2)cs1.Cl [GW583340],%Inh,CSF1R-autoinhibited,0%
same,%Inh,CSF1R,8%
same,%Inh,CSK,12%
same,%Inh,CSNK1A1L,0%
same,%Inh,CSNK1A1,0%
same,%Inh,CSNK1D,4%
same,%Inh,CSNK1E,45%
same,%Inh,CSNK1G1,17%
same,%Inh,CSNK1G2,0%
same,%Inh,CSNK1G3,24%
same,%Inh,CSNK2A1,2%
same,%Inh,CSNK2A2,17%
same,%Inh,CTK,0%
same,%Inh,DAPK1,25%
same,%Inh,DAPK2,0%
same,%Inh,DAPK3,6%
same,%Inh,DCAMKL1,16%
same,%Inh,DCAMKL2,0%
same,%Inh,DCAMKL3,0%
same,%Inh,DDR1,4%
COc1cc2ncnc(Nc3ccc(OCc4ccccc4Br)c(Cl)c3)c2cc1OC.Cl [GI261590],%Inh,CSF1R-autoinhibited,10%
same,%Inh,CSF1R,7%
same,%Inh,CSK,7%
same,%Inh,CSNK1A1L,0%
same,%Inh,CSNK1A1,0%
same,%Inh,CSNK1D,24%
same,%Inh,CSNK1E,24%
same,%Inh,CSNK1G1,0%
same,%Inh,CSNK1G2,0%
same,%Inh,CSNK1G3,27%
same,%Inh,CSNK2A1,0%
same,%Inh,CSNK2A2,0%
same,%Inh,CTK,0%
same,%Inh,DAPK1,0%
same,%Inh,DAPK2,0%
same,%Inh,DAPK3,17%
same,%Inh,DCAMKL1,14%
same,%Inh,DCAMKL2,0%
same,%Inh,DCAMKL3,21%
same,%Inh,DDR1,0%
